TRHR enhancer-1 – allosteric enhancers of human TRH receptor. TRHR cells, fluo-8 calcium fluorescence, EC20 TRH enhancement. enhancement, % at 2 µM. 0.66% of 360,000 active; in the data active = enhancement above about 30%; also: 0% is about no effect
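Enhancer read-out: after compound pinning and an initial kinetic agonist-mode read, an EC20 of TRH (10 nM final) was injected and fluo-8 calcium signal (Ex 480/Em 530) followed at 1 s/cycle for 100 cycles in TRHR-expressing cells.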
D1 potentiator – potentiators of human D1 dopamine receptor; P21728; HEK293 TREx D1 cells, calcium flux, dopamine EC20 potentiation; 0.036% of 360,000 active; potentiation, % at 10 µM; AID 504651; in the data active = potentiation above about 30%; also: 0% is about no effect
D1 agonist – activates the human D1 dopamine receptor; P21728; HEK293 T-REx D1 cells, calcium flux, agonist mode; activation, % at 2 µM; 1% of 360,000 active; AID 504660; also: 0% is about no effect
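Agonism was scored from calcium flux recorded over 180 s (1 read/s) after pintool compound addition, following a 10-cycle baseline. Cells were inducible force-coupled HEK293 TREx D1, plated overnight at 30 C and loaded with no-wash calcium dye.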
D1 antagonist – antagonists of human D1 dopamine receptor; 3.2% of 360,000 active; activity change, negative = inhibition, % at 10 µM; AID 504652; HEK293 TREx D1 cells, calcium flux, dopamine EC80; active compounds read low; P21728; in the data active = activity change below about -30%; also: % is scaled to controls: 0 for no effect and ±100 for the full control effect
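Inducible Hek293 Trex D1 cells (tetracycline, overnight, 30 C). Calcium dye 30–90 min RT. Antagonist mode: EC80 dopamine added after 180 s compound read.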
TRHR agonist-1 – TRH receptor (human) agonism. TRHR cells, calcium flux fluo-8, FDSS agonist mode. AID 493084. P34981. 0.18% of 360,000 active. activation, % at 2 µM; also: 0% is about no effect
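TRHR-expressing cells loaded with fluo-8 calcium dye; 23 nL library compound pin-transferred, kinetic FDSS fluorescence (Ex 480/Em 530) recorded about 180 s for agonist-induced calcium release, before a 10 nM TRH EC20 addition for potentiator mode.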
TRHR enhancer-2 – human TRH receptor allosteric enhancement confirmation; activity change, negative = inhibition, % at 46.1 µM; 970 tested, under 10 active; shares compounds with TRHR enhancer-1; AID 493076; TRH receptor cell assay, enhancer confirmation qHTS; active = well fitted curve in the direction sought with a large enough effect; an effect the other way counts as inactive or inconclusive;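 also: compound effect scored on response to added TRH at EC20 of 10 nM; 0% is about no effect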
TRHR agonist-2 – human TRH receptor agonism confirmation; shares compounds with TRHR enhancer-1; TRHR-expressing cells, agonist activation read-out; Potency, µM (series often up to 46.1 µM), inactives show at the top dose activation, most hits filed as activators; 8% of 970 active; AID 493078; active = well fitted curve in the direction sought with a large enough effect; an effect the other way counts as inactive or inconclusive; also: potency is read from the fitted curve at half-maximal effect; 0% is about no effect; nearly all actives have a fitted effect of over 75% in size
An asterisk follows results filed as active. Hits are enriched below; roughly 4.7% of the tested compounds scored in any of these assays. Rule as the data show it, unless noted: active = activation above about 30%; inactive = the rest.

What do the screens show for `Cc1nc(S(=O)(=O)N2CCN(C3c4ccccc4-c4ccccc43)CC2)cn1C`?
TRHR enhancer-1: 43.1*; D1 potentiator: 6.0; D1 agonist: 4.7; D1 antagonist: 22.5; TRHR agonist-1: 0.6; TRHR enhancer-2: 7.7; TRHR agonist-2: 4.8%

How did C=CCN1C2CCCC1CC(NC(=O)Nc1cc(C)cc(C)c1)C2 (stereo not drawn) do in these assays?
TRHR enhancer-1: -1.4; D1 potentiator: -5.7; D1 agonist: 5.3; D1 antagonist: -7.4; TRHR agonist-1: 0.1

What do the screens show for `COc1ccc(CNC(=O)CCCn2c(=O)c3cccn3c3ccc(F)cc32)cc1OC`?
TRHR enhancer-1: 7.3; D1 potentiator: -3.2; D1 agonist: 2.2; D1 antagonist: 5.8; TRHR agonist-1: -0.1

Results for COc1cc(C#N)c(NC(=O)CN2CCC(C(N)=O)CC2)cc1OC ?
TRHR enhancer-1: 60.9*; D1 potentiator: 5.2; D1 agonist: 5.8; D1 antagonist: -1.0; TRHR agonist-1: 0.2; TRHR enhancer-2: -5.2; TRHR agonist-2: 6.4%

Results for COc1ccccc1N1C(C)=CC(=C(C#N)c2nc3ccccc3s2)C=C1C ?
TRHR enhancer-1: -6.2; D1 potentiator: 11.0; D1 agonist: 190.6*; D1 antagonist: -24.4; TRHR agonist-1: 46.2*; TRHR enhancer-2: inconclusive; TRHR agonist-2: 18.4µM*

High-throughput results (PubChem BioAssay)
